# Laboratory results taken from PubChem BioAssay.
# Calls of active or inactive are those of the source. Unless noted, the rule behind the calls is not given here.
# Experiments:
# [1] = test system: Wnt5a (protein binding on small-molecule microarray); experiment: Wnt5a binders on small-molecule microarray, primary screen, biophysical, 635/667 nm fluorescence (AID 1142); conditions: 635 nm fluorescence, higher = more signal;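 note: fluorescence read at 667 nm with signal to noise per printed feature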
# [2] = cell viability in Huh7 cells, primary screen, cytotoxicity control for HCV replication inhibitor project, CellTiter-Glo luminescence, basal, 48 h (AID 1143); conditions: Huh7 HCV replicon, higher = more signal, called active from +8 up or from −8 down;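 note: Huh7 hepatoma cells carrying a hepatitis C replication reporter with no stimulus; test concentration not given here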
# [3] = P. aeruginosa biofilm formation inhibitors, primary screen, PAO1 strain, BacTiter-Glo luminescence, LB-PBS (AID 1144); conditions: 12 h, higher = more signal
# [4] = CREB reporter modulators without forskolin, primary screen, cell-based, PC12, CRE-LacZ reporter, unstimulated (AID 1145); conditions: no forskolin, luminescence, 4.5 h, higher = more signal, called active from +8 up or from −8 down
# [5] = CREB reporter modulators under forskolin, primary screen, cell-based, PC12, CRE-LacZ reporter, forskolin-stimulated (AID 1146); conditions: luminescence, 4.5 h, higher = more signal, called active from +8 up or from −8 down;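 note: PC12 cells with 6xCRE LacZ reporter stimulated by forskolin 10 µM; beta-galactosidase reporter signal reflecting CREB driven transcription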
# [6] = target: Streptavidin (Streptomyces avidinii) (UniProt P22629); experiment: streptavidin binders on small-molecule microarray, primary screen, artefact control for SMM compound annotation, biophysical, 635/667 nm fluorescence (AID 1147); conditions: streptavidin binding, higher = more signal;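 note: signal reflects streptavidin binding to arrayed compounds as a control protein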
# Streptavidin (Streptomyces avidinii), sequence (P22629 whole entry, looked up): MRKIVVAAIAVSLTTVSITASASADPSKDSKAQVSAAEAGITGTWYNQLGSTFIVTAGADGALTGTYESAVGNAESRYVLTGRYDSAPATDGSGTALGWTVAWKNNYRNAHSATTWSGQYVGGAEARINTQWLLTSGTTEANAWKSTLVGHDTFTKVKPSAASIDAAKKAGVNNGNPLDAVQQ
# [7] = small-molecule binders of probe aInhba, primary screen, biochemical, small-molecule microarray, 635/667 nm fluorescence (AID 1148); conditions: higher = more signal;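 note: score merges 667nm spot fluorescence with signal-to-noise for antibody binding to printed compounds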
# [8] = target: Torsin-1A (Homo sapiens) (UniProt O14656); experiment: torsin A binders from cell lysate, primary screen, small-molecule microarray, wild-type, 635/667 nm (AID 1149); conditions: COS7 hTOR1A-WT lysate, 635 nm fluorescence, higher = more signal
# Torsin-1A (Homo sapiens), sequence (O14656 whole entry, looked up): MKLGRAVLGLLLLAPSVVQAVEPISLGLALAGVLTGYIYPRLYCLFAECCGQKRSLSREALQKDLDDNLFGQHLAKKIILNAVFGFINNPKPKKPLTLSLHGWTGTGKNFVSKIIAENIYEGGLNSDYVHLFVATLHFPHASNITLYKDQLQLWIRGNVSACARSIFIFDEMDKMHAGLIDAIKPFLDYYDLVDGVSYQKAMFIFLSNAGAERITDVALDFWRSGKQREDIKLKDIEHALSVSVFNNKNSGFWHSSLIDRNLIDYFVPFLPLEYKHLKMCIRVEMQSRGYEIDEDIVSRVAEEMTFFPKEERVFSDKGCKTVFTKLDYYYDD
# [9] = target: Torsin-1A (Homo sapiens) (UniProt O14656); experiment: small-molecule binders of mutant TOR1A in lysate, primary screen, cell lysate, small-molecule microarray, COS7 lysate, 635/667 nm fluorescence (AID 1150); conditions: COS7 hTOR1A mutant lysate, 635 nm fluorescence, higher = more signal;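 note: score pools 667 nm emission and signal to noise measuring lysate protein binding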
# [10] = test system: Sonic hedgehog protein (Shh); experiment: small-molecule binders of Shh protein, primary screen, biochemical, small-molecule microarray, 635/667 nm fluorescence (AID 1151); conditions: small-molecule microarray binding, 635 nm fluorescence; higher = more signal;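 note: Shh protein binding to compounds spotted on small-molecule microarray slides; score combines spot fluorescence intensity with signal-to-noise across triplicate slides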
# [11] = E. coli DRC41 culture turbidity changes, primary screen, E. coli filamentation inducer project, strain DRC41, OD650, 48 h (AID 1152);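 note: E. coli MC1000 strain DRC41 lacking acrAB efflux pump and sulA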; conditions: E. coli DRC41 (acrAB sulA), higher = more signal, called active from +8 up or from −8 down
# [12] = small-molecule binders of probe aLefty1, primary screen, biochemical, small-molecule microarray, 635/667 nm fluorescence (AID 1153); conditions: higher = more signal;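 note: score merges spot fluorescence with signal-to-noise ratio from the scanned slide images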
# [13] = PSAC antagonists in infected red cells, primary screen, cell-based, P. falciparum Indochina, OD700, 1 h (AID 1154); conditions: P. falciparum Indochina infected RBC osmotic lysis, higher = more signal, called active from +8 up or from −8 down
# [14] = PSAC antagonists in infected red cells, primary screen, cell-based, P. falciparum Indochina, OD700, 2 h (AID 1155);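 note: lysis reports solute entry through the parasite surface anion channel PSAC; channel blockers reduce lysis of infected cells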; conditions: P. falciparum Indochina infected erythrocytes, osmotic lysis OD700; higher = more signal, called active from +8 up or from −8 down
# [15] = osmotic lysis modulators in infected erythrocytes, primary screen, PSAC antagonist project, cell-based, P. falciparum Indochina, OD700, 3 h (AID 1156); conditions: higher = more signal, called active from +8 up or from −8 down
# [16] = PSAC antagonists in infected red cells, primary screen, cell-based, P. falciparum Indochina, OD700, 18 h (AID 1157); conditions: P. falciparum Indochina infected erythrocytes, osmotic lysis OD700, 18 h; higher = more signal, called active from +8 up or from −8 down
# [17] = modulators of S6 phosphorylation in cells, primary screen, cell-based, A549, cytoblot, luminescence, serum-stimulated (AID 1158); conditions: A549 phospho-S6 cytoblot, 5 h, higher = more signal;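 note: serum-stimulated A549 lung adenocarcinoma cells; signal is phosphorylated S6 detected by cytoblot immunostaining with HRP secondary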
# [18] = target: NADPH oxidase 2 (Homo sapiens) (UniProt P04839); experiment: NOX2-dependent H2O2 signal modulators, primary screen, NOX inhibitor project, cell-based, HEK293-NOX2, PMA-stimulated, Amplex Red fluorescence (AID 1159); conditions: 45 min, higher = more signal, called active from +8 up or from −8 down; note: test concentration not given here
# NADPH oxidase 2 (Homo sapiens), sequence (P04839 whole entry, looked up): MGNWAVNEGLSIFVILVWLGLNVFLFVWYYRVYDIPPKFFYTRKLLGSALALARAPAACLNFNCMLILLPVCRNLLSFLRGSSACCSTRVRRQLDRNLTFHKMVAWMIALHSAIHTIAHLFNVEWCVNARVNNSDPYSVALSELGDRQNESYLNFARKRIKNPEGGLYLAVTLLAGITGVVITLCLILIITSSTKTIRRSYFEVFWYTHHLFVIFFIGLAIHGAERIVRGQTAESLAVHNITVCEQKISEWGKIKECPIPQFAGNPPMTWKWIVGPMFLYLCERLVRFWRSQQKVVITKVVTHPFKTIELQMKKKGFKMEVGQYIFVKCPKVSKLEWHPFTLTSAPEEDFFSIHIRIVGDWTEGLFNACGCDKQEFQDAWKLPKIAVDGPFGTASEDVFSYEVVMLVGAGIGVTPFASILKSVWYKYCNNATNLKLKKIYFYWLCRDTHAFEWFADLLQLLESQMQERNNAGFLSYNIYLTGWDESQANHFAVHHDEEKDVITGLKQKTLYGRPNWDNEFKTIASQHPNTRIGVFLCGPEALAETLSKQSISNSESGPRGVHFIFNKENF
# [19] = target: NADPH oxidase 4 (Homo sapiens) (UniProt Q9NPH5); experiment: NOX4-dependent H2O2 signal modulators, primary screen, NOX inhibitor project, cell-based, HEK293-NOX4, tetracycline-induced, Amplex Red fluorescence (AID 1160); conditions: 45 min, higher = more signal, called active from +8 up or from −8 down
# NADPH oxidase 4 (Homo sapiens), sequence (Q9NPH5 whole entry, looked up): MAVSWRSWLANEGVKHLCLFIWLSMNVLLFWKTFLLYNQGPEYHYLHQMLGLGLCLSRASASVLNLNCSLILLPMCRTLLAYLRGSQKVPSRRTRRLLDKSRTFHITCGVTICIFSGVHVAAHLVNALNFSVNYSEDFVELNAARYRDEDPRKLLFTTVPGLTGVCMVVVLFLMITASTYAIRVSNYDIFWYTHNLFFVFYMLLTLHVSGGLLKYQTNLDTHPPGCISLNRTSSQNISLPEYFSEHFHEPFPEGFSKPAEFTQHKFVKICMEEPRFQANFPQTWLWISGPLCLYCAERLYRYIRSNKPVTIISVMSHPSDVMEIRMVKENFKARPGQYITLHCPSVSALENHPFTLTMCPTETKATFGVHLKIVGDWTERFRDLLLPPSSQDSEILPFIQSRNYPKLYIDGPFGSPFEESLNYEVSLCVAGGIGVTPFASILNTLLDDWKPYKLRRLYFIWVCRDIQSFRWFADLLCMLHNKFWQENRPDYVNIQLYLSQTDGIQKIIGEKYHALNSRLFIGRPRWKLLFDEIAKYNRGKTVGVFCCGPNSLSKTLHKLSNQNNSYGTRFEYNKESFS
# [20] = target: NADPH oxidase 5 (Homo sapiens) (UniProt Q96PH1); experiment: NOX5-dependent H2O2 signal modulators, primary screen, NOX inhibitor project, cell-based, HEK293-NOX5, Amplex Red fluorescence (AID 1161); conditions: HEK293-NOX5, ionomycin, 45 min, higher = more signal
# NADPH oxidase 5 (Homo sapiens), sequence (Q96PH1 whole entry, looked up): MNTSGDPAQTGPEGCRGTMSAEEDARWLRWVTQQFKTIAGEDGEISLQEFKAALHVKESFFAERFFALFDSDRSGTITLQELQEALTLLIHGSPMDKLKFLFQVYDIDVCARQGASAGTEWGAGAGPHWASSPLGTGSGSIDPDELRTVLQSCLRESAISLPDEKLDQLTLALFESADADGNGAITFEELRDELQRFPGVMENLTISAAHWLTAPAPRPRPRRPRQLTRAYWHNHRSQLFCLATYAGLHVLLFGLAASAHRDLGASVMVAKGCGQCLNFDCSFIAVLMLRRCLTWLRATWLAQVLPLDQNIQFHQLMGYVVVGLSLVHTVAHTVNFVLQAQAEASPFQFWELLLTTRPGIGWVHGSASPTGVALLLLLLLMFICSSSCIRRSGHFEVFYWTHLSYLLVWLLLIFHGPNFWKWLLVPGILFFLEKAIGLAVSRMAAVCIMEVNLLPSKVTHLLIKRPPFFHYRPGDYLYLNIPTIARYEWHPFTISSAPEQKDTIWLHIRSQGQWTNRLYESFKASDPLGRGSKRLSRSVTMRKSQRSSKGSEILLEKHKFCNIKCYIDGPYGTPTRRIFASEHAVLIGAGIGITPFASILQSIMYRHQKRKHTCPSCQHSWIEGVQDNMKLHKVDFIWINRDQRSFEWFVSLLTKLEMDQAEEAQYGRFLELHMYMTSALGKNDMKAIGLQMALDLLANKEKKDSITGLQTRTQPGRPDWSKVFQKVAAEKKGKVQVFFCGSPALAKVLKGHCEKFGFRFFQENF
Compound,composite z-score [1],z-score [2],z-score [3],z-score [4],z-score [5],composite z-score [6],composite z-score [7],composite z-score [8],composite z-score [9],composite z-score [10],z-score [11],composite z-score [12],z-score [13],z-score [14],z-score [15],z-score [16],z-score [17],z-score [18],z-score [19],z-score [20]
CN1C(=O)C2C=CC(C(O)c3cc(C(F)(F)F)cc(C(F)(F)F)c3)N(Nc3ccccc3)C2C1=O (stereo not given),-0.253,-0.73 (inactive),0.329 (inactive),0.626 (inactive),-0.0455 (inactive),0.0416,-0.128,-1.74,1.13,-0.145,-1.07 (inactive),0.0341,0.277 (inactive),0.301 (inactive),-0.753 (inactive),0.797 (inactive),-0.77,-1.59 (inactive),-4.95 (inactive),-1.99
CC(C)N1CC=CC23O[C@@H]4/C=C\CCCOC(=O)C4[C@H]2C(=O)N(CCCCCCO)[C@@H]3C1=O (stereo not given in full),-0.0379,0.0722 (inactive),-0.0303 (inactive),-0.48 (inactive),-1.02 (inactive),-1.13,-0.205,-0.14,0.55,-0.0836,2.15 (inactive),0.248,0.904 (inactive),0.0039 (inactive),0.622 (inactive),0.133 (inactive),0.842,1 (inactive),0.105 (inactive),1.92
CN(C)C(=O)[C@@]1(CCC(=O)OC(C)(C)C)N=C(c2ccc(OCCCO)cc2)O[C@H]1c1ccccc1CN=[N+]=[N-],0.281,-0.292 (inactive),-0.0794 (inactive),0.148 (inactive),0.27 (inactive),0.457,0.0857,0.946,1.99,-0.733,0.476 (inactive),0.121,14.6 (active),1.39 (inactive),0.668 (inactive),0.447 (inactive),-0.25,-1.73 (inactive),-0.111 (inactive),-0.901
COC(=O)C1=CC(CCCO)=CC(c2ccc(CN3CCCC3)cc2)N(Cc2cc3c(cc2Br)OCO3)C=C1C(=O)OC (stereo not given),0.804,-0.0928 (inactive),-0.44 (inactive),0.0118 (inactive),-0.602 (inactive),1.98,0.36,0.0851,2.59,-0.249,0.235 (inactive),0.744,0.903 (inactive),0.408 (inactive),1.23 (inactive),0.082 (inactive),0.158,1.64 (inactive),-0.638 (inactive),0.399
COCCCNC(=O)[C@@]1(c2ccc([N+](=O)[O-])cc2)CC(=O)N(C(C)C)[C@@H]1c1ccc(CO)cc1,0.0039,0.433 (inactive),0.797 (inactive),0.495 (inactive),0.0212 (inactive),-0.934,0.315,0.722,1.05,0.0776,0.569 (inactive),0.125,0.481 (inactive),-0.135 (inactive),-0.288 (inactive),-0.0629 (inactive),0.361,-0.635 (inactive),0.726 (inactive),-0.0684
[N-]=[N+]=Nc1ccccc1C[C@]1(C(=O)O)N=C(c2ccc(OCCCO)cc2)O[C@H]1c1ccccc1N=[N+]=[N-],0.0284,-1.26 (inactive),0.0243 (inactive),0.274 (inactive),-1.65 (inactive),1.58,0.362,0.327,0.241,-0.0242,0.476 (inactive),0.612,30.8 (active),27.6 (active),2.88 (inactive),4.45 (inactive),-0.0428,-2.72 (inactive),0.551 (inactive),-2.15
[N-]=[N+]=NCc1ccccc1[C@H]1OC(c2ccc(OCCCO)cc2)=N[C@@]1(Cc1ccccc1)C(=O)NCCN1CCOCC1,0.526,-3.01 (inactive),-0.206 (inactive),1.53 (inactive),-0.355 (inactive),1.13,0.555,1.03,0.604,0.502,0.694 (inactive),0.843,28.1 (active),22.1 (active),3.64 (inactive),3.74 (inactive),-0.281,0.0323 (inactive),1.93 (inactive),1.58
O=C1[C@@]23C=C(Br)[C@H](C[C@@H]2COC3)[C@@]12CO2,0.731,0.762 (inactive),0.461 (inactive),-0.329 (inactive),2.56 (inactive),-0.129,-0.0986,0.283,0.276,0.497,-1.07 (inactive),-0.217,0.297 (inactive),0.0503 (inactive),-0.497 (inactive),0.258 (inactive),-0.679,0.249 (inactive),0.218 (inactive),0.139
C=C(/C(=C/C[C@H](OC(=O)c1ccncc1)c1ccccc1OCCO)c1cnc2ccccc2c1)C(C)C,0.733,-0.0956 (inactive),-0.91 (inactive),2.52 (inactive),1.5 (inactive),1.81,0.0471,1.06,1.07,2.01,-0.227 (inactive),0.313,11.1 (active),1.86 (inactive),1.41 (inactive),0.553 (inactive),0.125,-1.71 (inactive),-0.391 (inactive),-0.914
O=C1c2ccccc2[C@](Cc2ccccc2I)(C(=O)NC2CC2)[C@H](c2ccc(CO)cc2)N1Cc1ccccc1C(F)(F)F,-0.15,-4.84 (inactive),-0.0186 (inactive),0.764 (inactive),-0.5 (inactive),0.671,1.25,0.147,0.16,0.792,-1.14 (inactive),-0.0902,8.14 (active),0.789 (inactive),4.29 (inactive),-0.165 (inactive),2.18,0.459 (inactive),-1.34 (inactive),-2.92
C=CC[C@H](OC(=O)Nc1ccc(SC)cc1)c1ccc(OCCO)cc1,-0.348,-2.69 (inactive),-0.982 (inactive),8.61 (active),0.938 (inactive),-0.707,-0.112,0.25,0.154,1.68,-0.393 (inactive),-0.0987,31 (active),17.3 (active),3.54 (inactive),1.58 (inactive),-0.161,-1.96 (inactive),-0.438 (inactive),-1.34
CC(C)C[C@@H]1NC(=O)[C@@]23C(=O)N[C@@H](Cc4ccccc4)C2[C@H](C)[C@@]2(C)O[C@H]2C3/C=C/C/C=C\CNC(=O)[C@@H](C)NC1=O (stereo not given in full),-0.336,-0.611 (inactive),-0.944 (inactive),0.662 (inactive),-0.268 (inactive),-0.823,-0.348,0.056,-0.196,1.29,0.767 (inactive),-0.444,0.961 (inactive),-1.13 (inactive),-0.826 (inactive),-0.967 (inactive),0.338,0.848 (inactive),1.65 (inactive),0.953
C=C(/C(=C/C[C@@H](OC(C)=O)c1ccc(CO)o1)c1cc(C(=O)OC)ccc1OC)C(C)C,0.201,-0.143 (inactive),-0.0434 (inactive),0.247 (inactive),2.78 (inactive),-0.446,0.148,0.431,0.549,1.07,0.225 (inactive),-0.0536,4.3 (inactive),0.758 (inactive),1.35 (inactive),0.479 (inactive),-0.0642,-0.169 (inactive),-0.673 (inactive),-0.988
CC(C)[C@H]1NC(=O)[C@@]23C(=O)N[C@@H](Cc4ccccc4)C2[C@H](C)[C@@]2(C)O[C@H]2C3/C=C/CCC/C=C/CNC(=O)[C@H](Cc2ccccc2)NC1=O (stereo not given in full),-0.178,-1.23 (inactive),1.01 (inactive),1.4 (inactive),-0.723 (inactive),-0.77,-0.152,0.343,0.671,2.03,-0.246 (inactive),0.0582,1.18 (inactive),0.581 (inactive),0.81 (inactive),0.182 (inactive),0.352,1.46 (inactive),0.525 (inactive),0.896
C=CCN1C(=O)[C@@]2(O[C@@H](CCO)[C@H]([Si](C)(C)c3ccc(OC)cc3)[C@H]2C)c2cc(N3CCOC3=O)ccc21,-0.0317,-7.42 (inactive),-0.202 (inactive),6.34 (inactive),-3.56 (inactive),0.0828,-0.0695,-0.0921,0.543,-0.285,0.232 (inactive),-0.152,24.6 (active),12.6 (active),0.28 (inactive),2.21 (inactive),0.309,-2.41 (inactive),1.35 (inactive),-1.52
C=C[C@@H](OC)[C@H](OC(=O)Nc1ccc(OC)cc1)c1ccc(OC)c(O)c1,-0.451,-0.749 (inactive),-0.327 (inactive),0.702 (inactive),0.177 (inactive),-0.833,-0.166,-2.5,-1.12,0.63,0.139 (inactive),-0.123,2.48 (inactive),0.96 (inactive),0.0081 (inactive),0.45 (inactive),-0.0451,-2.52 (inactive),-1.04 (inactive),-1.2
CCCNC(=O)[C@@]1(C)c2ccccc2C(=O)N(Cc2ccccc2)[C@H]1c1ccc(CO)cc1,-0.15,-0.535 (inactive),0.62 (inactive),0.0924 (inactive),-0.163 (inactive),-1,0.101,-0.102,-1.96,-0.203,1.3 (inactive),0.594,3.35 (inactive),0.505 (inactive),0.231 (inactive),0.157 (inactive),0.0612,-0.703 (inactive),-0.0486 (inactive),0.885
